One sequence from article PMC7862700, “An all-to-all approach to the identification of sequence-specific readers for epigenetic DNA modifications on cytosine” can be followed below.

Holding throughout (assay): DAPPL (digital affinity profiling via proximity ligation, sequencing); 10 mM Tris-HCl pH 7.5, 50 mM NaCl, 1 mM DTT, 4% glycerol, room temperature, 30 min; GST-TFs on glutathione beads, 16-mer random dsDNA library, 0.1% formaldehyde crosslink after washing; high values mean tight binding
One assay addresses T1, FEV (Homo sapiens, UniProt Q99581 1-238).
T1 sequence: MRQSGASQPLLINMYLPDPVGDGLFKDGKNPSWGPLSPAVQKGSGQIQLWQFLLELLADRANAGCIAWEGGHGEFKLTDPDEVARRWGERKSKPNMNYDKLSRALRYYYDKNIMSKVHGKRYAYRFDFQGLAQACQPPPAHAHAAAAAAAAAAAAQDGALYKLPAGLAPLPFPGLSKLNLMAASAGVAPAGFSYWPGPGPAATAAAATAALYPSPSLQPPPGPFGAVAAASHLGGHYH
The note with it: protein: recombinant; tags: N-terminal GST; dsDNA, one strand shown. In short, it runs like this:
(§1)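 Human transcription factors were made in yeast as GST fusions, captured on glutathione beads and barcoded with DNA. With a tag-only sample included, the pool was incubated with 200 nmole of a random double-stranded 16-mer DNA library in Tris/NaCl/DTT/glycerol buffer at room temperature for 30 min, then crosslinked with 0.1% formaldehyde after washing, ligated by proximity, amplified and sequenced. For binding signal, each hexamer's read frequency for a factor is divided by its frequency for the tag-only sample.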

In the next assay the target is ETV5 (Homo sapiens, UniProt P41161 1-510). Particulars: protein: recombinant; tags: N-terminal GST; dsDNA, one strand shown. In short, it runs like this: as §1
Sequence of ETV5 (P41161 whole entry): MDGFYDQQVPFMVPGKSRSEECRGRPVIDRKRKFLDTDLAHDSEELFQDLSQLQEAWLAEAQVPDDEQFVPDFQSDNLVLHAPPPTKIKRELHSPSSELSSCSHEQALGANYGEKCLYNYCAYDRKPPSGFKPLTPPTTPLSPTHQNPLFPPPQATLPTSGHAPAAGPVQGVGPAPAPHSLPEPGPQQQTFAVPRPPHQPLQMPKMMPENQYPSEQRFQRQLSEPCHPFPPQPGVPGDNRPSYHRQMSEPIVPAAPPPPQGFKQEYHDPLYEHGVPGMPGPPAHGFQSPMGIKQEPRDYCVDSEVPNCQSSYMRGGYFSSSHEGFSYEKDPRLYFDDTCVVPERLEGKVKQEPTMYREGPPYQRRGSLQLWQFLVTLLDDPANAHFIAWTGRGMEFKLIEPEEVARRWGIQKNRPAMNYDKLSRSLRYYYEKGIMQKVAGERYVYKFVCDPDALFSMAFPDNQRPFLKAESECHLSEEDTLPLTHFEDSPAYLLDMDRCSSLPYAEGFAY
In another assay the target is HSF1 (Homo sapiens, UniProt Q00613 1-529). Particulars: protein: recombinant; tags: N-terminal GST; chain copies: 3; dsDNA, one strand shown. In a few lines: as §1
Sequence of HSF1 (Q00613 whole entry): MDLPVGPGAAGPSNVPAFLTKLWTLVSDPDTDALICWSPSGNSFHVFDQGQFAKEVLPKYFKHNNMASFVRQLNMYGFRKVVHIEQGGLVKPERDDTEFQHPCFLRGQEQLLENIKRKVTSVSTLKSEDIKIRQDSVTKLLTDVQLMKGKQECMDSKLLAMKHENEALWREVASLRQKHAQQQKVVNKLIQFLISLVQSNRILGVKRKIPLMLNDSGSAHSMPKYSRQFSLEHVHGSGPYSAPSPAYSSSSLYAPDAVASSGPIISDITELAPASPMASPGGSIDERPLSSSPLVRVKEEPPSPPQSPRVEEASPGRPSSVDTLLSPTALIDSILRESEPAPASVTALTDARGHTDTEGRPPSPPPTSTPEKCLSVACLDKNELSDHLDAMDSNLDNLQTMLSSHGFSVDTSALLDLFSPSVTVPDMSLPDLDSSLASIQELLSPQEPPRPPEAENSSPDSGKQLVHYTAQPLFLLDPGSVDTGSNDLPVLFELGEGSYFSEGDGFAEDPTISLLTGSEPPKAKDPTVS
Another assay has as its target T2, SPIC (Homo sapiens, UniProt Q8N5J4 1-248).
T2 sequence: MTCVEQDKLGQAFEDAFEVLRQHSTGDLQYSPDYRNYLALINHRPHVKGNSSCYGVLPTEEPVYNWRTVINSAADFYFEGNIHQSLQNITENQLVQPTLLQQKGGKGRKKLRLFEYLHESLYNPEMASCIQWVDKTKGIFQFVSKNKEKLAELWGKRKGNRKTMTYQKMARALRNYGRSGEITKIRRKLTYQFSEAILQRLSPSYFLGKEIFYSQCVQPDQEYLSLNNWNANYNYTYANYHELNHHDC
The note with it: protein: recombinant; tags: N-terminal GST; dsDNA, one strand shown. In a few lines: as §1

A further assay has as its target ELF4 (Homo sapiens, UniProt Q99607 1-663). The note with it: protein: recombinant; tags: N-terminal GST; dsDNA, one strand shown. In a few lines: as §1
A further assay concerns the target T3, ELK4 (Homo sapiens, UniProt P28324-2 1-405).
T3 sequence: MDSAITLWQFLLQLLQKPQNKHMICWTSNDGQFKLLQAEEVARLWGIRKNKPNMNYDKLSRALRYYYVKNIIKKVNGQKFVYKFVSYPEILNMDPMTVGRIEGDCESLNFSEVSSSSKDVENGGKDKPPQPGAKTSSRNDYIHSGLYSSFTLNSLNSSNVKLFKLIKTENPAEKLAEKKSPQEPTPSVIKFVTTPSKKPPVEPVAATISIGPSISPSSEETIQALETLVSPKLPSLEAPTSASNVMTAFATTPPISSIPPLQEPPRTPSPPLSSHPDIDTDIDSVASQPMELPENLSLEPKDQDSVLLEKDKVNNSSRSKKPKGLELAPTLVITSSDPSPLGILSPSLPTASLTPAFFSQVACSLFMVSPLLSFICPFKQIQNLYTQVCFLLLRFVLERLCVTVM
The note with it: protein: recombinant; tags: N-terminal GST; dsDNA, one strand shown. In a few lines: as §1

Another assay concerns the target T4, ETV2 (Homo sapiens, UniProt O00321 1-342).
T4 sequence: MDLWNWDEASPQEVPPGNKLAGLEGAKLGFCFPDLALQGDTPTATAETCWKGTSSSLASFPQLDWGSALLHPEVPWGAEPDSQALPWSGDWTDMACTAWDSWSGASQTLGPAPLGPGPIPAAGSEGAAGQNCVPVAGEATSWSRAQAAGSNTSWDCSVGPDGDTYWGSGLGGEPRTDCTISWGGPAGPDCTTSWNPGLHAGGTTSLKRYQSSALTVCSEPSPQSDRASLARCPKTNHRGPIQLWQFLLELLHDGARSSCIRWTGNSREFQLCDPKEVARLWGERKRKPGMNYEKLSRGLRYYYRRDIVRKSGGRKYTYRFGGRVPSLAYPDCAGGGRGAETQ
The note with it: protein: recombinant; tags: N-terminal GST; dsDNA, one strand shown. In short, it runs like this:
as §1

A further assay deals with T5, ELF3 (Homo sapiens, UniProt P78545 1-371).
T5 sequence: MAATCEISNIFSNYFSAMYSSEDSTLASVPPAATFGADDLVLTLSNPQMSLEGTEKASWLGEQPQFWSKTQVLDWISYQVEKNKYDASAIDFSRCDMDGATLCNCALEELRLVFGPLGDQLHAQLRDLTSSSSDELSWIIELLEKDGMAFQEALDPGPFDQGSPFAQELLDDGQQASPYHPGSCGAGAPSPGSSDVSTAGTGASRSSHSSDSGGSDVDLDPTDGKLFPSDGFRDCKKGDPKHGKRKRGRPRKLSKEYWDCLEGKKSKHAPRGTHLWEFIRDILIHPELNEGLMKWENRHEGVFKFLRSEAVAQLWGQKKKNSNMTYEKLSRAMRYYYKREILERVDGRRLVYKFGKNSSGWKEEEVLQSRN
Particulars: protein: recombinant; tags: N-terminal GST; dsDNA, one strand shown. In short, it runs like this: as §1

A further assay concerns the target CRX (Homo sapiens, UniProt O43186 1-299). The note with it: protein: recombinant; tags: N-terminal GST; dsDNA, one strand shown. In short, it runs like this: as §1
In another assay the target is ETV1 (Homo sapiens, UniProt P50549 1-477). The note with it: protein: recombinant; tags: N-terminal GST; dsDNA, one strand shown. In short, it runs like this:
as §1

The target in another assay is T6, ERF (Homo sapiens, UniProt P50548 1-548).
T6 sequence: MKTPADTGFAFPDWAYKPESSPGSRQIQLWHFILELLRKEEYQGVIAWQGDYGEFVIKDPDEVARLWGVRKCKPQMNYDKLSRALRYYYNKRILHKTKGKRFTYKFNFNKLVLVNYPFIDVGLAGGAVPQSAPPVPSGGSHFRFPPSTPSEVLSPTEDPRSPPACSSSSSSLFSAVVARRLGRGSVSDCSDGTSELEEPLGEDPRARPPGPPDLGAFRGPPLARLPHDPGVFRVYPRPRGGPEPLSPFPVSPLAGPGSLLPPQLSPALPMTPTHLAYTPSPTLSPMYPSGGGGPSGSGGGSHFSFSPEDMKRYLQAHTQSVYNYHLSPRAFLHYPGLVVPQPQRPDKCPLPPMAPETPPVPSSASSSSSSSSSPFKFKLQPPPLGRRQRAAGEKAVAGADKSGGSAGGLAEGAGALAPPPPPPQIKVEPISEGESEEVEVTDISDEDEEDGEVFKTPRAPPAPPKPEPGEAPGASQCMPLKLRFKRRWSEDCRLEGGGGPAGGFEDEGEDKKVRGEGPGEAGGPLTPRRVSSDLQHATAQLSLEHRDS
The note with it: protein: recombinant; tags: N-terminal GST; dsDNA, one strand shown. In a few lines: as §1

Another assay addresses T7, ETV3L (Homo sapiens, UniProt Q6ZN32 1-361).
T7 sequence: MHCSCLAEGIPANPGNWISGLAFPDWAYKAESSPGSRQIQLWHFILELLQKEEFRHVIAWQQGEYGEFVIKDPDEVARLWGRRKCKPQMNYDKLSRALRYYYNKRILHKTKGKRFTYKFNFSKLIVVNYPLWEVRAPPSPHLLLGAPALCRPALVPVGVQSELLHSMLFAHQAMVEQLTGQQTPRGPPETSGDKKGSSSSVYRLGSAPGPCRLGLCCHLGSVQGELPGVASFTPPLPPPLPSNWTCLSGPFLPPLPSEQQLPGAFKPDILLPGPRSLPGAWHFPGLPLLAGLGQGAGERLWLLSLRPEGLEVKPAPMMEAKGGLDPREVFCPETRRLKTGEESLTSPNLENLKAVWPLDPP
The note with it: protein: recombinant; tags: N-terminal GST; dsDNA, one strand shown. In a few lines: as §1

A further assay concerns the target T8, ETS2 (Homo sapiens, UniProt P15036 1-469).
T8 sequence: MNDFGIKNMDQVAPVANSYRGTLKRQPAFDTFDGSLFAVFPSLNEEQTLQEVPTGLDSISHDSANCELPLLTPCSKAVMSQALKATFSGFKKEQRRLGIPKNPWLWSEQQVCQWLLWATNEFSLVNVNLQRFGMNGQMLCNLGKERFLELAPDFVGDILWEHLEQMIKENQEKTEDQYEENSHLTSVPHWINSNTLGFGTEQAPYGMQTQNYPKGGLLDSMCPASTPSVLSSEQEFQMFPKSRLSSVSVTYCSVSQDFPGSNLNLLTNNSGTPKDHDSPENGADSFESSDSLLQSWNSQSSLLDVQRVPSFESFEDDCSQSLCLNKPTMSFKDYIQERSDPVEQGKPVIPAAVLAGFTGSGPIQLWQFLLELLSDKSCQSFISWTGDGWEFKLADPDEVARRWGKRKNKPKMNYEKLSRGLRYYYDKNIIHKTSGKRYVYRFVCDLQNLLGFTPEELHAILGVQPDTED
Particulars: protein: recombinant; tags: N-terminal GST; dsDNA, one strand shown. In short, it runs like this: as §1

For another assay, the target named is T9, SPDEF (Homo sapiens, UniProt O95238 1-335).
T9 sequence: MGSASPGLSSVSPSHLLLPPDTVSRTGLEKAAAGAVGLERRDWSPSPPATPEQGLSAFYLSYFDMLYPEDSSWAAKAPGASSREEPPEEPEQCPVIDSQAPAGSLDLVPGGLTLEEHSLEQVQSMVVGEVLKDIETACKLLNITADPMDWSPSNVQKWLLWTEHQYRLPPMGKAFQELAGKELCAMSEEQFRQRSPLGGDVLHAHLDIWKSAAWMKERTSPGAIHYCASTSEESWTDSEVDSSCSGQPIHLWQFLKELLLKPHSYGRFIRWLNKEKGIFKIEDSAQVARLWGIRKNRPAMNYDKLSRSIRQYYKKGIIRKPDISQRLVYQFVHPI
The note with it: protein: recombinant; tags: N-terminal GST; dsDNA, one strand shown. In a few lines: as §1

The target of a further assay is T10, ETV7 (Homo sapiens, UniProt Q9Y603 1-341).
T10 sequence: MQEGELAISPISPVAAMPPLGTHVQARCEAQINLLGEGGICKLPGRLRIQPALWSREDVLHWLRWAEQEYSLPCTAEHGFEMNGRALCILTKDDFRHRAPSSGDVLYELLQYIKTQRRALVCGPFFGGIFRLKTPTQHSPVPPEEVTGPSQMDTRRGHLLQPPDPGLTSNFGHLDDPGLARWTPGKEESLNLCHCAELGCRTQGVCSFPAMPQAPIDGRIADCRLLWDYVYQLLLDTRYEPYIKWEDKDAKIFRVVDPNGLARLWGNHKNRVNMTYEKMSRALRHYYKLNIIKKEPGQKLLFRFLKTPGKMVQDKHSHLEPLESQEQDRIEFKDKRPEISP
Particulars: protein: recombinant; tags: N-terminal GST; dsDNA, one strand shown. In short, it runs like this: as §1

For another assay, the target named is T11, ELF5 (Homo sapiens, UniProt Q9UKW6-2 1-255).
T11 sequence: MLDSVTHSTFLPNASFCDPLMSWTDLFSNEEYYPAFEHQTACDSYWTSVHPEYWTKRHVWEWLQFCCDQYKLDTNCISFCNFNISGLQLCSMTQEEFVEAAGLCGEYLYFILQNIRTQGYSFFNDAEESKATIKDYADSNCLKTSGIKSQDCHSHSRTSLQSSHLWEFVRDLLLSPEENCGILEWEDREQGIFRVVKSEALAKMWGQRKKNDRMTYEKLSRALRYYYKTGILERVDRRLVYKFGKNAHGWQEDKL
Particulars: protein: recombinant; tags: N-terminal GST; dsDNA, one strand shown. In short, it runs like this:
as §1

The target of another assay is T12, ETV3 (Homo sapiens, UniProt P41162-2 1-143).
T12 sequence: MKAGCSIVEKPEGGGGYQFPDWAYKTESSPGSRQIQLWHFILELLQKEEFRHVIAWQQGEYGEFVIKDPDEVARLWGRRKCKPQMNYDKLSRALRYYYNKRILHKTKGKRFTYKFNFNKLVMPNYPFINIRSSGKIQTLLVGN
The note with it: protein: recombinant; tags: N-terminal GST; dsDNA, one strand shown. In a few lines: as §1

The next assay concerns the target ETV6 (Homo sapiens, UniProt P41212 1-452). Particulars: protein: recombinant; tags: N-terminal GST; dsDNA, one strand shown. In a few lines: as §1

Sequence of ETV6 (P41212 whole entry): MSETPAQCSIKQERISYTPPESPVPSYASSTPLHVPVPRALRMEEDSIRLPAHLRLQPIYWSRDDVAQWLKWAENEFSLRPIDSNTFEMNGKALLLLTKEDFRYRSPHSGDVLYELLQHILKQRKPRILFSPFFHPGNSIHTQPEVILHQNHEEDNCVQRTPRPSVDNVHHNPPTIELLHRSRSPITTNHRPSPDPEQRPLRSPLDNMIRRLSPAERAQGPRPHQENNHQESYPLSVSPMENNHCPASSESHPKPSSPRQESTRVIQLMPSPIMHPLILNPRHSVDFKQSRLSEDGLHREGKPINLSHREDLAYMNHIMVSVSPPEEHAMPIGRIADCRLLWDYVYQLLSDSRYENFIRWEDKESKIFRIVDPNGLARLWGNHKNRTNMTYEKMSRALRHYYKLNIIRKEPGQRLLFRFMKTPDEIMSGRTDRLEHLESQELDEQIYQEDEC
Sequence of ELF4 (Q99607 whole entry): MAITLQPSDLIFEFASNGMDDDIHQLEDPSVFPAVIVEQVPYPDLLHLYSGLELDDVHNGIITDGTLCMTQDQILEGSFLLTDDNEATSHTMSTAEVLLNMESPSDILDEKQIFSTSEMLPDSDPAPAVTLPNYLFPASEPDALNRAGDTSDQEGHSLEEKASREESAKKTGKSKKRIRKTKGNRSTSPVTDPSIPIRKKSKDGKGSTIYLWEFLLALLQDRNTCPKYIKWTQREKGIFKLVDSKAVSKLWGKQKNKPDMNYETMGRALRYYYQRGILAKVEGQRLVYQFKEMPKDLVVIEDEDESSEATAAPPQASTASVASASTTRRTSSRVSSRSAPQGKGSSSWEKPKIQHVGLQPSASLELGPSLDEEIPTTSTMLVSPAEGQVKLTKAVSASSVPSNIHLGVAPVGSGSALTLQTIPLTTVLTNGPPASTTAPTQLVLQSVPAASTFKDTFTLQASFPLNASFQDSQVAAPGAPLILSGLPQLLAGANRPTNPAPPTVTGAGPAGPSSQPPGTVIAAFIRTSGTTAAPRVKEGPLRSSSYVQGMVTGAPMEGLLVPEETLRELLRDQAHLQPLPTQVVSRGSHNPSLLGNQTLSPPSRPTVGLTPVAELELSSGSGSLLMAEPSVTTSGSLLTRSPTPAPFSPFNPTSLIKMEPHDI
Sequence of CRX (O43186 whole entry): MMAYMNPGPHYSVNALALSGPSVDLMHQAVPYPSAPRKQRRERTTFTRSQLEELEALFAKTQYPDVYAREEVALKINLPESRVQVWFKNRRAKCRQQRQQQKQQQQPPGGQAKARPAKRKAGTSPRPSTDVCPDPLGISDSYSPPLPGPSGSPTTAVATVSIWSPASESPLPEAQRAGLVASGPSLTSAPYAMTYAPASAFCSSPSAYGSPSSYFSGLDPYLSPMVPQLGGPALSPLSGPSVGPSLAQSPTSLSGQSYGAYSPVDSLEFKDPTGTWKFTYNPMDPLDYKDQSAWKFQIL
Sequence of ETV1 (P50549 whole entry): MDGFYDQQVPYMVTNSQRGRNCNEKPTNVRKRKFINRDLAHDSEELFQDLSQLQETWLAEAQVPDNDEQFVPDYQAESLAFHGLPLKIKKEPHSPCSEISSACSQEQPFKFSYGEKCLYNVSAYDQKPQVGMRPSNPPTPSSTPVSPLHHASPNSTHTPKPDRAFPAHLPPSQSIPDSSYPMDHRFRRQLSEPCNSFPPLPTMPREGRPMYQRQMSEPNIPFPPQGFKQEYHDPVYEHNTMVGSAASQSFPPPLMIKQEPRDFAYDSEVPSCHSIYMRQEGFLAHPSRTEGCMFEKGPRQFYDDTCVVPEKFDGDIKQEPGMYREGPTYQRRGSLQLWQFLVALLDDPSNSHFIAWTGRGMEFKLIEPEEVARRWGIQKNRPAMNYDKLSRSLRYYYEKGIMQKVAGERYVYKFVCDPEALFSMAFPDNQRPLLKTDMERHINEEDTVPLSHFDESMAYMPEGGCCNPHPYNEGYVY

AAGTAC: the binding signal in the assay with FEV was 1.52 fold enrichment (6-mer frequency, TF over GST control); with ETV5, 1.59 fold enrichment (6-mer frequency, TF over GST control); with HSF1, 1.29 fold enrichment (6-mer frequency, TF over GST control); in the assay with SPIC, 1.58 fold enrichment (6-mer frequency, TF over GST control); in the assay with ELF4, 1.5 fold enrichment (6-mer frequency, TF over GST control); with ELK4 it was 1.32 fold enrichment (6-mer frequency, TF over GST control). The binding signal is 1.41 fold enrichment (6-mer frequency, TF over GST control) with ETV2; 1.68 fold enrichment (6-mer frequency, TF over GST control) in the assay with ELF3; 1.34 fold enrichment (6-mer frequency, TF over GST control) with CRX; 1.49 fold enrichment (6-mer frequency, TF over GST control) with ETV1; 1.42 fold enrichment (6-mer frequency, TF over GST control) with ERF; 1.39 fold enrichment (6-mer frequency, TF over GST control) with ETV3L. Besides, the binding signal in the assay with ETS2 is 1.59 fold enrichment (6-mer frequency, TF over GST control); with SPDEF it was 1.92 fold enrichment (6-mer frequency, TF over GST control); in the assay with ETV7 it was 1.65 fold enrichment (6-mer frequency, TF over GST control); with ELF5, 1.69 fold enrichment (6-mer frequency, TF over GST control); with ETV3, 1.62 fold enrichment (6-mer frequency, TF over GST control); with ETV6, 1.85 fold enrichment (6-mer frequency, TF over GST control).
